The campaign covered roughly 63,000 compounds. About 1,100 (1.7%) were called active. The sample as a whole holds a higher share of actives than the screen did. Potency and affinity values are given separately. Values without a mark were called inactive.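 Rule for the calls: active = compounds whose percent cytotoxicity in the single-dose primary screen, scaled between solvent and toxic-drug controls, exceeds 50; inactive = the rest.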

This test is described as follows: viability loss of HPDE-C7K cells – cell-based, fluorescence, HTS, primary screen (AID 431).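 Note: 0% = DMSO solvent wells and 100% = doxorubicin-treated wells.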 Conditions: HPDE-C7K KRASV12 cells, Alamar Blue viability, 48 h; at 10 µM; stronger effect = higher value.
Take `CC1(C)Cc2c(C#N)c(NCCN3CCOCC3)nc(-c3ccco3)c2CO1`: the cytotoxicity is 8.7%.
In the case of `CCOc1ccc(C)cc1S(=O)(=O)N1CCCCC1`, the cytotoxicity was 7.7%.
Next, `Cn1nc(-c2ccc(Cl)cc2)c2cc(C(=O)NCCCN3CCCC3)sc21`: 54.3% (active); `CN(C)CCCN1c2ccccc2CCc2ccccc21`: 20.3%; `COc1ccc(N2CCN(C(=O)c3ccc4c(c3)OCO4)CC2)cc1`: 17%.
`CCn1c(SCC(=O)NCc2ccco2)nc2cccnc21`: the cytotoxicity is -20.4%.
Then `CN(C)CC(C(=O)c1ccccc1)c1ccccc1` (centres undefined), with 100% (active); and `O=C(NCc1ccccn1)C1CCC(=O)N1C1CCCC1` (centres undefined), with 2.2%; and `COc1ccc(OC)c(S(=O)(=O)n2nc(-c3ccccc3)cc2N)c1`, with -10.9%.
As to `O=c1[nH]c(Cc2ccccc2)nc2c1oc1ccccc12`, the cytotoxicity was 10.4%.
Take `CCn1c2ccccc2c2cc(NC(=O)CSc3nnnn3-c3ccccc3)ccc21`: the cytotoxicity is 5.6%.
Next, `Cc1cc(NC(=O)c2ccc(Cn3nc(C)c(Br)c3C)o2)no1`: 6.8%.
Next, `Cc1cc(NC(=O)CN2CCN(c3ncccn3)CC2)no1`: -2.6%; `CN(C)c1ncc(C(=O)O)cn1`: 21.7%; `COc1ccc(CNC(=O)c2cc(-n3cnnc3)ccc2Cl)cc1`: -0.7%.
Next, `CC(=O)Nc1nc(C)c(-c2csc(Nc3ccc(O)cc3)n2)s1`: 63.2% (active); `Cc1c(C(C)O)nnn1-c1nonc1N` (centres undefined): 7.8%.
In the case of `CCN(CC)CCCN1C(=O)C(=O)/C(=C(/O)c2ccc3c(c2)OCCO3)C1c1ccco1` (centres undefined), the cytotoxicity is 5.8%.
Next, `O=C(Nc1ccc2oc(=O)ccc2c1)c1cccnc1`: 7.9%; `O=C(CSc1nc(Nc2ccccc2)nc(N2CCOCC2)n1)N1CCCC1`: 5.4%.
For `COc1cc(Br)cc(CN2CCN(C=O)CC2)c1O`, the cytotoxicity is -2.1%.
Consider `CCc1cn([C@H]2C[C@H](O)[C@@H](CO)O2)c(=O)[nH]c1=O`, for which the cytotoxicity was -1.3%.
Then `CCn1c(CN2CCCCCC2=O)nnc1SCc1cnc(-c2ccccc2)s1`, with -1.7%; and `Cc1ccccc1OCC(O)Cn1c(SC(C)C)nc2c1c(=O)[nH]c(=O)n2C` (centres undefined), with -16.9%.
Turning to `O=C(COc1ccccc1Cl)NCc1ccncc1`, the cytotoxicity is -2.3%.
Then `COc1ccccc1N1CCN(CC(O)COc2c(OC)cccc2OC)CC1` (centres undefined), with 3.7%.
Then `CS(=O)(=O)N1CCC(NC(=O)Cc2ccccc2)CC1`, with -2.1%; and `CCOc1ccc(-c2[nH]ncc2-c2ccc(OC)c(OC)c2)c(O)c1`, with 51.8% (active).
Next, `COc1ccccc1NC(=O)COc1ccc(C(=O)OCC(=O)N2CCCC2=O)cc1OC`: -27.1%.
